These results are taken from PubChem BioAssay (NCATS).

Experiment [1] can be described thus: Primary qHTS for inhibitors of SARS-S pseudo-typed particle cell entry (AID 1479145; calls by dose curve; further: on the % scale 0 is the no-effect control and ±100 the full control effect; nearly all actives have a fitted effect of over 45% in size). On the technique in general: Quantitative high-throughput screening tests each substance at several concentrations.
Experiment [2] is described as follows: Primary qHTS for Huh7 cytotoxicity: counterscreen for inhibitors of MERS-S pseudotyped particle cell entry (AID 1479147; calls by dose curve). As to conditions: outcome: dose series up to 57.1 µM unless noted.
The nature of experiment [3]: Primary qHTS for inhibitors of MERS-S pseudo-typed particle cell entry (AID 1479149; calls by dose curve; further: nearly all actives have a fitted effect of over 60% in size; on activity change, negative = inhibition: on the % scale 0 is the no-effect control and ±100 the full control effect).
A short description of experiment [4]: Primary qHTS for Vero E6 cytotoxicity: counterscreen for inhibitors of SARS-S pseudo-typed particle cell entry (AID 1479150; calls by dose curve). To be noted: outcome: dose series up to 57.1 µM unless noted.
Experiment [5] in a line: Cytotoxicity counterscreen for inhibitors of SARS-CoV-2 cell entry (AID 1645845; calls by dose curve; further: nearly all actives have a fitted effect of over 50% in size). The method, boiled down: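 Expi293F/hACE2 cells seeded overnight; cpd pin-transferred in DMSO, 1 h preincubation, + media, 48 h 37 C 5% CO2; ATPLite 1step luminescence; normalized to cells and no cells.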
Experiment [6] addresses Cytochrome P450 3A4 (Homo sapiens) (UniProt P08684). In words: qHTS Assay for Inhibitors and Substrates of Cytochrome P450 3A4 (AID 884). Further: nearly all actives have a fitted effect of over 50% in size. Further: potency means the concentration at half of the fitted maximal effect. Summed up: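 20 nM human CYP3A4 with 25 uM Luciferin-PPXE (at KM) in 200 mM KPO4, preincubated 10 min with compound; NADPH regeneration started a 60 min RT reaction. Luciferin detected by luminescence, normalized to 57 uM ketoconazole as full inhibition.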

Experiment [7] has the same target. Nature of the experiment: qHTS Assay for Activators of Cytochrome P450 3A4 (AID 885). Further: nearly all actives have a fitted effect of over 65% in size. The method, boiled down:
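20nM CYP3A4 + 25uM Luciferin-PPXE (=KM), 200mM KPO4; cpd 10 min RT; NADPH regen, 60 min RT; stop w/ detection buffer, 20 min; luminescence. Normalized to 57 uM ketoconazole.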

For experiment [8], the target named is DNA dC->dU-editing enzyme APOBEC-3G (Homo sapiens) (UniProt Q9HC16). Nature of the experiment: qHTS for inhibitors of Vif-A3G interactions: Validation (AID 588379). Further: 0% is about no effect. Summed up: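 HeLa cells stably expressing Vif and A3G-eYFP, 700 cells/well, incubated overnight at 37 deg C, then exposed to compound overnight at 37 deg C. Inhibition of Vif-mediated degradation read as increased yellow fluorescence (Ex 488/Em 500-530) by laser-scanning cytometry.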

Experiment [9] has as its system Zika virus NS2B-NS3 protease. In words: Primary screen GU AMC qHTS for Zika virus inhibitors (AID 1347154).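 Further: 0% = no-inhibitor control and -100% = no-enzyme control; nearly all actives have a fitted effect of over 70% in size.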 The method, boiled down: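 Unlinked Zika NS2B hydrophilic domain/NS3 protease domain noncovalent complex (25 nM final) in 10 mM Tris-HCl pH 8.0, 0.01% Tween 20, with AMC peptide substrate. Fluorescence (ex 340, em 450 nm) change over 15 min, room temperature; percent inhibition fitted to 4-parameter Hill equation.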

Experiment [10] can be described thus: Primary qHTS for small molecule stabilizers of the endoplasmic reticulum resident proteome: Secreted ER Calcium Modulated Protein (SERCaMP) assay (AID 1508630). Further: potency means the concentration at half of the fitted maximal effect. On activity change, negative = inhibition: on the % scale 0 is the no-effect control and ±100 the full control effect. The method, boiled down:
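GLuc-SERCaMP-expressing SH-SY5Y cells, pretreated 16 h with compound, are challenged with thapsigargin to empty ER calcium stores; after 4 h, coelenterazine is added directly to the medium and luminescence is imaged.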

A short description of experiment [11]: qHTS to identify inhibitors of the type 1 interferon - major histocompatibility complex class I in skeletal muscle: primary screen against the NCATS Mechanism Interrogation Plate v5.0 (MIPE) Libary (AID 1347411). Further: nearly all actives have a fitted effect of over 65% in size. Further: potency means the concentration at half of the fitted maximal effect.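 On activity change, negative = inhibition: plate controls were vehicle for no effect and reference inhibitor for full effect.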 The method, boiled down: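 Cells were genome-edited human myoblasts carrying a HiBit tag on endogenous HLA-B. They were treated with IFN-beta (4.0 ng/ml) and titrated compounds (top 46 uM) for 24 hrs before lytic HiBiT detection.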

Experiment [12] in a line: qHTS assay to identify inhibitors of the type 1 interferon - major histocompatibility complex class I in skeletal muscle: Counter screen cell viability and HiBit confirmation (AID 1347412). Further: nearly all actives have a fitted effect of over 60% in size. Further: potency means the concentration at half of the fitted maximal effect. As to conditions: iHSKM muscle cells + IFN-b, HiBiT or CellTiter-Glo, 24 h; Potency: HiBiT; Viability, at 45.9 µM (top of the series). Summed up:
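HLA-B*08:01–HiBiT knock-in immortalized human myoblasts (C25cl48) stimulated with 4.0 ng/ml human IFN-beta and dosed with compound in a 12-point 1:3 titration (top final 46 uM). After 24 hrs at 37 C, HiBiT lytic luminescence or CellTiter Glo ATP read out.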

Experiment [13] is described as follows: Confirmatory qHTS for VERO E6 Cytotoxicity Assay: Counterscreen for SARS-CoV-2 CPE Assay (AID 1508605; calls by dose curve; further: nearly all actives have a fitted effect of over 60% in size; further: potency means the concentration at half of the fitted maximal effect).
A short description of experiment [14]: Confirmatory qHTS for activators (rescue) of SARS-CoV-2 Cytopathic Effect (CPE) (AID 1508606; calls by dose curve; further: potency means the concentration at half of the fitted maximal effect; nearly all actives have a fitted effect of over 70% in size).
A short description of experiment [15]: qHTS Assay for Lipid Storage Modulators (AID 1519; calls by dose curve). As to conditions: Drosophila S3 cells, BODIPY lipid droplet/cell ratio, laser cytometry, cells loaded with oleic acid; for activity change, negative = inhibition: at 57.5 µM (top of the series). The method, boiled down: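 Cells seeded at 5,000 per well were treated with compounds over a concentration series and loaded with oleic acid (400 uM, as added). Lipid droplet fluorescence (488 nm excitation, 500-530 nm channel) was read by laser-scanning cytometry and normalized to 20 uM Triacsin C.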

The next experiment relates to HEK293T. In words: qHTS assay to identify novel small-molecules to repurpose for Merkel cell carcinoma treatment (AID 1296009). Further: nearly all actives have a fitted effect of over 60% in size. As to conditions: MCC and control cell lines, CellTiter-Glo viability, 72 h; at 44.8 µM (top of the series) unless noted. The method, boiled down: (§1)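 Cells exposed to NPC (8-point) and MIPE (11-point) compound dilutions for 72 hr at 37 degree celsius; viability read by CellTiter-Glo luminescence, normalized to no-cell and DMSO in-plate controls.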

The next experiment relates to NIH3T3. Described as above. To be noted: MCC and control cell lines, CellTiter-Glo viability, 72 h; at 44.8 µM (top of the series) unless noted. The method, boiled down:
as §1
Background: ATP-based viability assays read luminescence as a measure of living cells.

Experiment [16] can be described thus: NFAT Signaling Pathway (AID 444; active means well fitted curve in either direction with a large enough effect, not every such curve was filed as active;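 further: carbachol stimulus at about its EC50 of 1 µM final; on the % scale 0 is the no-effect control and ±100 the full control effect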). To be noted: Jurkat NFAT-bla M1, carbachol, beta-lactamase ratio, 5 h. The method, boiled down: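 Jurkat cells carrying an NFAT-driven β-lactamase reporter and co-transfected muscarinic M1 receptor were treated with compound plus carbachol (1 uM final, an EC50 level) for 5 h at 37 °C. CCF4 loading followed for 1 h at RT; 460/530 nm ratio gave %activity.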

Experiment [17] can be described thus: Stat Signaling Pathway (AID 446; active means well fitted curve in either direction with a large enough effect, not every such curve was filed as active;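 further: ME-180 cervical cancer cells given 40 pM IL-6 alongside compound; SIE-controlled beta-lactamase reporter measured as 460/530 nm FRET emission ratio; on the % scale 0 is the no-effect control and ±100 the full control effect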). The method, boiled down:
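ME-180 SIE-bla cells; overnight plating; cpd + IL-6 40 pM, 5 h, 37 C; LiveBLAzer 2.5 h RT; 460/530 nm emission ratio. Normalized to 300 pM IL-6 and 125 nM JAK inhibitor controls.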

The target in experiment [18] is Glucocorticoid receptor (Homo sapiens) (UniProt P04150). In words: GR-GFP Redistribution (AID 450;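 active means compounds whose dose series gives a full or clear partial fitted curve of increased nuclear translocation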; further: potency means the concentration at half of the fitted maximal effect). To be noted: U2OS GR-GFP nuclear translocation, laser cytometry, 2 h.
The mark [19] stands for this setting: measured here: cell count channel max response.
Where [20] appears, read: measured here: lipid channel max response.

Results filed as inconclusive are left out. Activity calls are given as the source filed them. Unless noted, the call rests on the fitted dose curve; in most records, active means well fitted curve in the direction sought with a large enough effect; inconclusive means small, poorly fitted or top-dose-only effect, or another doubt; inactive means no such curve, though single readings can be large; an effect the other way counts as inactive or inconclusive. Where only a bound is given, the exact number is not on record here.

Glucocorticoid receptor (Homo sapiens), sequence (P04150 whole entry, looked up): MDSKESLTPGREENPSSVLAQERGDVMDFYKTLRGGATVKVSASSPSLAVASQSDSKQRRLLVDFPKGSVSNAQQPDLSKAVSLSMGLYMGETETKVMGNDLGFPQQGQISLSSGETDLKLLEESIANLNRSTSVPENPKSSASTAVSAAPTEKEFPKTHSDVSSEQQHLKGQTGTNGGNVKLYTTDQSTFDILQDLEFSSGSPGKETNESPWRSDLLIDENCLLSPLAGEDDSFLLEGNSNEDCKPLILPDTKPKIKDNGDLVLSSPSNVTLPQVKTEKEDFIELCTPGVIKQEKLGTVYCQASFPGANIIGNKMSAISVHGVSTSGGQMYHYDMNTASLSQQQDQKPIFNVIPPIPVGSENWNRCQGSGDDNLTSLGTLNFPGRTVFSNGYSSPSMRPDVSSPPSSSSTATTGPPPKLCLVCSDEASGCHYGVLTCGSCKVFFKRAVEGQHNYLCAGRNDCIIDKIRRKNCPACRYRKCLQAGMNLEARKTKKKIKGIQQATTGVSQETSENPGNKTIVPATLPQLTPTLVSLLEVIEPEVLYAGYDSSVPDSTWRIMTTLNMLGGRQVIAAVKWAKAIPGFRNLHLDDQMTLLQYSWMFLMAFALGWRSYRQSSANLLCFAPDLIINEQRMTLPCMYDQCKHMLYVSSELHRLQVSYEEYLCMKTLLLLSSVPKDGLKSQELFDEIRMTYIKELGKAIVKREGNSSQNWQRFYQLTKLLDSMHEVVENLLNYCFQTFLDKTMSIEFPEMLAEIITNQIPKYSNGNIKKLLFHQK
Cytochrome P450 3A4 (Homo sapiens), sequence (P08684 whole entry, looked up): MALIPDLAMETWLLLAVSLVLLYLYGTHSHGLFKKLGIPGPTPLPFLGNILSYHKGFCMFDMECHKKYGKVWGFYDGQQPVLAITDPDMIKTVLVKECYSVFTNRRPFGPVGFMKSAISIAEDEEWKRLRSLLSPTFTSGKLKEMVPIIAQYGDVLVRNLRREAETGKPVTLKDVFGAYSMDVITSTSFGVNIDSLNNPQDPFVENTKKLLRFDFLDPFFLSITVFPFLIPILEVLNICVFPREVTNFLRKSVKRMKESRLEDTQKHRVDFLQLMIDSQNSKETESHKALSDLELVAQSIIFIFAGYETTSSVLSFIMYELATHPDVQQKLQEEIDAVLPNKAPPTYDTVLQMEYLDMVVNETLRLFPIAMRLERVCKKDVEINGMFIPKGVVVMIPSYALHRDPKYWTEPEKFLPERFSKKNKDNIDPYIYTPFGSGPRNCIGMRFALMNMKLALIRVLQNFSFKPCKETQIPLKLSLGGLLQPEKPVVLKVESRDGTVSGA
DNA dC->dU-editing enzyme APOBEC-3G (Homo sapiens), sequence (Q9HC16 whole entry, looked up): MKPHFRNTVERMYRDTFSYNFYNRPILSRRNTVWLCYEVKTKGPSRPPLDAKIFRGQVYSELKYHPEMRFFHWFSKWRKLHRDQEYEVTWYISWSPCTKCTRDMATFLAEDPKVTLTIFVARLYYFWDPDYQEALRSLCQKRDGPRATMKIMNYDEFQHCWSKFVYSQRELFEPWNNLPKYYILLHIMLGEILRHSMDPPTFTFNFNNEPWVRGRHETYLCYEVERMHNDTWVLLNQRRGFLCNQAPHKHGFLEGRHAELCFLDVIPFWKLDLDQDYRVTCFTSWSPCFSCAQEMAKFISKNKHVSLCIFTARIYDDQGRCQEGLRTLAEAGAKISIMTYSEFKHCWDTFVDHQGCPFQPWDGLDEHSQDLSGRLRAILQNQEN

On to `CC(=O)O[C@H]1CC[C@H]2[C@@H]3CC[C@H]4CC(=O)C=C(C)[C@]4(C)[C@H]3CC[C@]12C`, for which the Potency entry in experiment [1], in experiment [3] and in experiment [5] was “inactive” in each case. For the same compound, the compound was classed as inactive in experiment [2] and in experiment [4].
Regarding `COc1ccc(CN(C(=O)[C@@H](N)Cc2c(C)cc(C(N)=O)cc2C)[C@@H](C)c2ncc(-c3ccccc3)[nH]2)cc1C(=O)O`, the Potency entry in experiment [1], in experiment [3] and in [5] was “inactive” each time. For the same compound, the result in experiment [2] and in experiment [4] was inactive.
With `CN1CCc2cc3c(cc2C1C1OC(=O)c2c1ccc1c2OCO1)OCO3` (stereo not given), the Potency in experiment [6] is 1260 nM (active). For the same compound, the Potency entry in experiment [7], in experiment [8], in experiment [9] and in [10] was “inactive” throughout.
Take `CN[C@@H]1C[C@H]2O[C@@](C)([C@@H]1OC)n1c3ccccc3c3c4c(c5c6ccccc6n2c5c31)C(=O)NC4`: the Potency in experiment [11] is 829 nM (active); in experiment [12], 198 nM (active).
As for `CC(=O)OC[C@]12C[C@H](OC(=O)CC(C)C)C(C)=C[C@H]1O[C@@H]1[C@H](O)[C@@H](O)[C@@]2(C)[C@]12CO2`, the Potency in experiment [13] is 113 nM (active).
As to `CN(C)c1cc2c(cc1Sc1nc3c(N)nccc3n1CCNCC(C)(C)C)OCO2`, the Potency in experiment [14] is 2240 nM (active).
As for `CC1CCCC(=O)CCC/C=C/c2cc(O)cc(O)c2C(=O)O1` (stereo not given), in experiment [6], the Potency was 2000 nM (active). Also, in experiment [7], the Potency result is “inactive”. The activity change, negative = inhibition in experiment [15] is -7.32% (inactive). The results for the max response in [15] (setting [19]) and in [15] (setting [20]) were 9.42% and 4.67%, respectively.
`CC1=CC(=O)[C@@H](O)[C@]2(C)C3[C@@H](O)[C@@H]4OC(=O)[C@@H]([C@H]4C)[C@]3(C)C(=O)C[C@@H]12` (stereo not given in full): the Potency in [13] is 2240 nM (active).
For the compound `Nc1ncnc2c1ncn2[C@@H]1O[C@@H]2COP(O)(=S)O[C@H]2[C@H]1O` (stereo not given in full), in the experiment with HEK293T, the outcome was “inactive [at 9.27 µM]”.
With `Cc1sc2c(c1C)C(c1ccc(Cl)cc1)=NC(CC(=O)Nc1ccc(O)cc1)c1nnc(C)n1-2` (stereo not given), the Potency result in experiment [5] is “inactive”.
As to `C[C@H]1CCC/C=C/C2C[C@H](O)C[C@H]2[C@H](O)/C=C/C(=O)O1` (stereo not given in full), the Potency entry in experiment [9] and in [5] was “inactive” in each case. Besides, the Potency in [11] is 147 nM (active); in experiment [10], 316 nM (active); in experiment [12], 140 nM (active).
Take `COC1C(O)C(C)OC(OC2C(CO)O[C@@H](O[C@@H]3CC4CCC5C(CC[C@]6(C)[C@@H](C7=CC(=O)OC7)CC[C@]56O)[C@@]4(C)[C@H](OC(C)=O)C3)C(O)C2O)C1O` (stereo not given in full): the outcome with NIH3T3 was “inactive [at 17.4 µM]”.
Turning to `C=C1[C@@H](C)[C@H]2[C@H](Cc3ccccc3)NC(=O)[C@]23[C@H](OC(C)=O)/C=C/[C@](C)(O)C(=O)[C@@H](C)C/C=C/[C@H]3[C@@H]1O`, the Potency result in experiment [10] was “inactive”.
In the case of `C[C@@]1(CO)[C@H](O)CC[C@@]2(C)[C@H]1CC[C@H]1C[C@@H]3C[C@@]12CC[C@]3(O)CO`, in experiment [16] (at 17.2 µM (top of the series)), the activity change, negative = inhibition is 10.1% (inactive). In experiment [17], the compound was called inactive. In experiment [18], the Potency is > 20600 nM (inactive). Also, the Potency entry in [10] was “inactive”.
Consider `CCCCN1[C@@H]2CC[C@H]1CC(OC(c1ccc(F)cc1)c1ccc(F)cc1)C2` (stereo not given in full), for which the Potency in [14] is 5010 nM (active).
As to `C[C@@H]1CN(Cc2ccc(F)cc2)CCN1C(=O)COc1ccc(Cl)cc1NC(N)=O`, in experiment [11], the Potency entry is “inactive”.
As for `C=CCN1CCC2(C)c3cc(O)ccc3C[C@H]1[C@H]2C`, the activity change, negative = inhibition is -29.1% (inactive) in experiment [16] (at 38 µM (top of the series)) and -8.46% (inactive) in [15]. In addition, the result in experiment [17] was inactive. Besides, the Potency in [18] was > 46000 nM (inactive). In addition, the Potency entry in [6], in experiment [8], in [9] and in experiment [10] was “inactive” each time. The max response was found to be 25.8% in experiment [15] (setting [19]) and 17% in experiment [15] (setting [20]).
For the compound `Oc1ccc2c3c1O[C@H]1c4[nH]c5c(N=C=S)cccc5c4C[C@@]4(O)[C@@H](C2)N(CC2CC2)CC[C@]314`, the Potency result in experiment [13] was “inactive”. Further, in experiment [14], the Potency was 10000 nM (active).
For `Cc1sc2c(c1C)C(c1ccc(Cl)cc1)=N[C@@H](CC(N)=O)c1nnc(C)n1-2`, the Potency entry in experiment [5] and in [12] was “inactive” throughout.
As for `C=C(C)[C@@H]1[C@H]2OC(=O)[C@H]1[C@]1(O)C[C@H]3O[C@]34C(=O)O[C@H]2[C@]14C`, the call in the experiment on HEK293T and in the experiment on NIH3T3 was inactive.
With `CN1CCN(c2nc3ccccc3nc2Cl)CC1`, the compound was called inactive in the experiment with HEK293T and in the experiment on NIH3T3.
In the case of `CCC1NC(=O)C2C(Cl)C(Cl)CN2C(=O)C(CC)NC(=O)CC(c2ccccc2)NC(=O)C(CO)NC1=O` (stereo not given), the outcome in the experiment with NIH3T3 is “inactive [at 17.4 µM]”.
With `Cc1ccccc1CN1CCC(N2CCC(n3c(=O)[nH]c4ccccc43)CC2)CC1`, in the experiment with NIH3T3, the compound was classed as inactive.
Turning to `CN1C[C@@H]2CN(c3ccc(-c4ccccc4)nn3)C[C@@H]2C1`, in the experiment on NIH3T3, the compound was called inactive.
For the compound `C=C1C[C@]2(O)[C@@]3(C)CCC(=O)C(C)(C)C3=C(O)C(=O)[C@@]2(C)[C@@H]2C(=O)O[C@@](C)(C(=O)OC)C(=O)[C@@]12C`, in the experiment with HEK293T, the outcome was “inactive [at 17.4 µM]”.
As for `CN(C)[C@@H]1C(=O)C(C(N)=O)=C(O)[C@@]2(O)C(=O)C3=C(O)c4c(O)ccc(Cl)c4[C@@](C)(O)C3C[C@@H]12` (stereo not given in full), in experiment [16] (at 17.2 µM (top of the series)), the activity change, negative = inhibition was 0.867% (inactive). Also, the compound was classed as inactive in experiment [17]. Also, in [18], the Potency was > 20600 nM (inactive).
